# From PubChem BioAssay (EPA / NIEHS)
# Activity calls are given as the source filed them. Rule for the calls: active = hit-call score of the fitted dose curve at least 0.9, where 1 is the maximum; inactive = score below 0.9.
# Legend:
# Conditions in all cases: mRNA level, 48 h; actives raise or lower the signal
# CYP3A5 (gene 1577) = test: LTEA_HepaRG_CYP3A5: Life Technologies and Expression Analysis (LTEA) Assay for CYP3A5 using HepaRG (AID 2283493)
# Procedure, shortened: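 mRNA levels were quantified by qRT-PCR on Fluidigm arrays and normalized to three housekeeping genes. Differentiated HepaRG cells received 48 h exposure (top 100 uM, half-log steps, 0.5% DMSO vehicle, duplicate); bidirectional fitting versus DMSO.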
# [1] = read-out: Fatty Acid-Binding Protein 1 (FABP1), FABP1 (gene 2168); test: LTEA_HepaRG_FABP1: Life Technologies and Expression Analysis (LTEA) Assay for Fatty Acid-Binding Protein 1 (FABP1) using HepaRG (AID 2283494)
# Procedure, shortened: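 qRT-PCR readout of FABP1 transcript (normalized to three housekeeping genes) after 48 h chemical exposure of HepaRG cells; eight concentrations, half-log steps, max 100 uM, 0.5% DMSO vehicle; gain or loss fitted relative to DMSO baseline.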
# [2] = read-out: Cytochrome P450 4A22 (Homo sapiens) (UniProt Q5TCH4); test: LTEA_HepaRG_CYP4A22: Life Technologies and Expression Analysis (LTEA) Assay for Cytochrome P450 4A22 (CYP4A22) using HepaRG (AID 2283495)
# Procedure, shortened: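 Concentration-response (8 points, max 100 uM, 0.5% DMSO) in human HepaRG liver cells after 48 h exposure. CYP4A22 mRNA by TaqMan qRT-PCR with housekeeping-gene normalization.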
# [3] = read-out: Cytochrome P450 7A1 (Homo sapiens) (UniProt P22680); test: LTEA_HepaRG_CYP7A1: Life Technologies and Expression Analysis (LTEA) Assay for Cytochrome P450 7A1 (CYP7A1) using HepaRG (AID 2283496)
# Procedure, shortened: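 HepaRG, 48 h exposure, 8-pt half-log series from 100 uM, 0.5% DMSO vehicle, duplicates. Readout: TaqMan qRT-PCR mRNA vs three housekeeping genes; bidirectional curve fit against DMSO baseline.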
# [4] = read-out: Glutathione S-Transferase (GSTA2), GSTA2 (gene 2939); test: LTEA_HepaRG_GSTA2: Life Technologies and Expression Analysis (LTEA) Assay for Glutathione S-Transferase (GSTA2) using HepaRG (AID 2283497)
# Procedure, shortened: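 qRT-PCR readout of GSTA2 transcript, normalized to three housekeeping genes, fitted bidirectionally against 0.5% DMSO baseline. Differentiated HepaRG cells received compound for 48 h at 8 concentrations (top 100 uM, half-log steps).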
# [5] = read-out: Glutamate-cysteine ligase catalytic (GCLC), GCLC (gene 2729); test: LTEA_HepaRG_GCLC: Life Technologies and Expression Analysis (LTEA) Assay for Glutamate-cysteine ligase catalytic (GCLC) using HepaRG (AID 2283498)
# Procedure, shortened: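 HepaRG, 48 h exposure, 8-pt half-log series from 100 uM, 0.5% DMSO vehicle; TaqMan qRT-PCR for GCLC mRNA, housekeeping-normalized; bidirectional curve fit vs DMSO baseline.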
# [6] = read-out: growth arrest and DNA damage 45 (GADD45G), GADD45G (gene 10912); test: LTEA_HepaRG_GADD45G: Life Technologies and Expression Analysis (LTEA) Assay for growth arrest and DNA damage 45 (GADD45G) using HepaRG (AID 2283499)
# Procedure, shortened: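 Concentration-response in HepaRG: 48 h dosing, 0.5% DMSO, highest level 100 uM. GADD45G expression by qRT-PCR, normalised to endogenous controls; bidirectional fit to DMSO.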
# [7] = read-out: Glutathione S-transferase M3 (GSTM3), GSTM3 (gene 2947); test: LTEA_HepaRG_GSTM3: Life Technologies and Expression Analysis (LTEA) Assay for Glutathione S-transferase M3 (GSTM3) using HepaRG (AID 2283501)
# Procedure, shortened: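 Expression of GSTM3 is determined by qRT-PCR in human liver HepaRG cells treated 48 h with an 8-point half-log range from 100 uM in 0.5% DMSO.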
# [8] = read-out: Heat shock 70 kDa protein 1 (HSPA1A), gene 3303; test: LTEA_HepaRG_HSPA1A: Life Technologies and Expression Analysis (LTEA) Assay for Heat shock 70 kDa protein 1 (HSPA1A) using HepaRG (AID 2283502)
# Procedure, shortened: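 HSPA1A expression measured by qRT-PCR with ACTB/GAPDH/POLR2A normalization; curves fitted in both directions relative to DMSO vehicle. Exposure: 48 h in HepaRG cells, duplicate 8-point half-log series from 100 uM, 0.5% DMSO, serum-free induction medium.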
# [9] = read-out: Hypoxia-inducible factor 1-alpha (Homo sapiens) (UniProt Q16665); test: LTEA_HepaRG_HIF1A: Life Technologies and Expression Analysis (LTEA) Assay for Hypoxia-inducible factor 1 (HIF1A) Trancription factor using HepaRG (AID 2283503)
# Procedure, shortened: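 HIF1A transcript level read by qRT-PCR (ACTB, GAPDH, POLR2A normalization) after 48 h chemical exposure of HepaRG cultures. Eight half-log concentrations, top 100 uM, 0.5% DMSO vehicle, duplicates; bidirectional curve fit against DMSO baseline.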
# [10] = read-out: 3-Hydroxy-3-Methylglutaryl-CoA Synthase 2 (HMGCS2), HMGCS2 (gene 3158); test: LTEA_HepaRG_HMGCS2: Life Technologies and Expression Analysis (LTEA) Assay for 3-Hydroxy-3-Methylglutaryl-CoA Synthase 2 (HMGCS2) using HepaRG (AID 2283504)
# Procedure, shortened: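 This steatosis marker was read as HMGCS2 mRNA change in HepaRG cells treated 48 h with up to 100 uM chemical. Normalisation used housekeeping genes; activity in either direction was fitted relative to 0.5% DMSO vehicle.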
# HGF (gene 3082) = test: LTEA_HepaRG_HGF: Life Technologies and Expression Analysis (LTEA) Assay for Hepatocyte Growth Facto (HGF) using HepaRG (AID 2283505)
# Procedure, shortened: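 Using HepaRG monolayers kept in 0.5% DMSO, chemicals were tested in duplicate over eight half-log concentrations from 100 uM for 48 h. Endpoint: HGF mRNA change relative to DMSO, normalized to ACTB/GAPDH/POLR2A.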
# [11] = read-out: Insulin Like Growth Factor 1 (IGF1), IGF1 (gene 3479); test: LTEA_HepaRG_IGF1: Life Technologies and Expression Analysis (LTEA) Assay for Insulin Like Growth Factor 1 (IGF1) using HepaRG (AID 2283506)
# Procedure, shortened: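 Expression measured by TaqMan qRT-PCR on a Fluidigm array, with three housekeeping genes for normalisation, after 48 h treatment of HepaRG cells. Top concentration 100 uM with half-log steps, 0.5% DMSO vehicle, bidirectional fit.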
# [12] = read-out: Intercellular Adhesion Molecule 1 (ICAM1), ICAM1 (gene 3383); test: LTEA_HepaRG_ICAM1: Life Technologies and Expression Analysis (LTEA) Assay for Intercellular Adhesion Molecule 1 (ICAM1) using HepaRG (AID 2283507)
# Procedure, shortened: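 Using the human liver line HepaRG, compounds are tested in duplicate over 48 h at concentrations up to 100 uM. Expression is determined by TaqMan qRT-PCR, normalized to endogenous controls, and analysed relative to 0.5% DMSO vehicle.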
# [13] = read-out: Insulin-like growth factor-binding protein 1 (IGFBP1), IGFBP1 (gene 3484); test: LTEA_HepaRG_IGFBP1: Life Technologies and Expression Analysis (LTEA) Assay for Insulin-like growth factor-binding protein 1 (IGFBP1) using HepaRG (AID 2283508)
# Procedure, shortened: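 HepaRG, 48 h, 8 conc. (max 100 uM, half-log), duplicates, 0.5% DMSO. Readout: TaqMan qRT-PCR, ACTB/GAPDH/POLR2A normalisation. Fit: bidirectional vs DMSO.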
# [14] = read-out: Interleukin 6 (IL6), IL6 (gene 3569); test: LTEA_HepaRG_IL6: Life Technologies and Expression Analysis (LTEA) Assay for Interleukin 6 (IL6) using HepaRG (AID 2283509)
# Procedure, shortened: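 qRT-PCR read-out of IL6 transcript, normalized to three housekeeping genes, after 48 h chemical exposure of HepaRG cells; 8-point half-log series, top 100 uM, 0.5% DMSO vehicle. Bidirectional curve fitting against DMSO baseline.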
# [15] = read-out: Interleukin 6 Receptor (IL6R), IL6R (gene 3570); test: LTEA_HepaRG_IL6R: Life Technologies and Expression Analysis (LTEA) Assay for Interleukin 6 Receptor (IL6R) using HepaRG (AID 2283510);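 for AC50: differentiated human HepaRG liver cells in serum-free induction medium; TaqMan qRT-PCR signal normalized to ACTB GAPDH and POLR2A housekeeping genes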
# Procedure, shortened: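 IL6R transcript level by qRT-PCR after 48 h chemical exposure (8-point, half-log, max 100 uM, 0.5% DMSO vehicle) of HepaRG cells in serum-free induction medium. Normalized to three housekeeping genes; curves fitted in both directions relative to DMSO.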
# [16] = read-out: Potassium channel subfamily K member 1 (KCNK1), KCNK1 (gene 3775); test: LTEA_HepaRG_KCNK1: Life Technologies and Expression Analysis (LTEA) Assay for Potassium channel subfamily K member 1 (KCNK1) using HepaRG (AID 2283511)
# Procedure, shortened: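 HepaRG, 48 h exposure, 8-pt half-log series top 100 uM, 0.5% DMSO vehicle, duplicates. Readout: KCNK1 transcript by qRT-PCR (Fluidigm array), housekeeping-normalized; bidirectional curve fit relative to DMSO baseline.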
# [17] = read-out: Keratin 19 (KRT19), KRT19 (gene 3880); test: LTEA_HepaRG_KRT19: Life Technologies and Expression Analysis (LTEA) Assay for Keratin 19 (KRT19) using HepaRG (AID 2283512)
# Procedure, shortened: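 Readout is qRT-PCR of KRT19 mRNA, normalized to ACTB, GAPDH and POLR2A, from HepaRG cells treated 48 h with eight-point half-log dilutions topping at 100 uM. Activity in either direction is scored relative to 0.5% DMSO vehicle.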
# [18] = read-out: Glutamate-cysteine ligase regulatory (GCLM), GCLM (gene 2730); test: LTEA_HepaRG_GCLM: Life Technologies and Expression Analysis (LTEA) Assay for Glutamate-cysteine ligase regulatory (GCLM) using HepaRG (AID 2283500)
# Procedure, shortened: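 GCLM expression quantified by qRT-PCR, normalized to three housekeeping genes, after 48 h chemical treatment of HepaRG cells in duplicate at 8 concentrations (top 100 uM, half-log steps, 0.5% DMSO). Changes fitted both directions against vehicle.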
# Sequence of Hypoxia-inducible factor 1-alpha (Homo sapiens) (Q16665 whole entry, looked up): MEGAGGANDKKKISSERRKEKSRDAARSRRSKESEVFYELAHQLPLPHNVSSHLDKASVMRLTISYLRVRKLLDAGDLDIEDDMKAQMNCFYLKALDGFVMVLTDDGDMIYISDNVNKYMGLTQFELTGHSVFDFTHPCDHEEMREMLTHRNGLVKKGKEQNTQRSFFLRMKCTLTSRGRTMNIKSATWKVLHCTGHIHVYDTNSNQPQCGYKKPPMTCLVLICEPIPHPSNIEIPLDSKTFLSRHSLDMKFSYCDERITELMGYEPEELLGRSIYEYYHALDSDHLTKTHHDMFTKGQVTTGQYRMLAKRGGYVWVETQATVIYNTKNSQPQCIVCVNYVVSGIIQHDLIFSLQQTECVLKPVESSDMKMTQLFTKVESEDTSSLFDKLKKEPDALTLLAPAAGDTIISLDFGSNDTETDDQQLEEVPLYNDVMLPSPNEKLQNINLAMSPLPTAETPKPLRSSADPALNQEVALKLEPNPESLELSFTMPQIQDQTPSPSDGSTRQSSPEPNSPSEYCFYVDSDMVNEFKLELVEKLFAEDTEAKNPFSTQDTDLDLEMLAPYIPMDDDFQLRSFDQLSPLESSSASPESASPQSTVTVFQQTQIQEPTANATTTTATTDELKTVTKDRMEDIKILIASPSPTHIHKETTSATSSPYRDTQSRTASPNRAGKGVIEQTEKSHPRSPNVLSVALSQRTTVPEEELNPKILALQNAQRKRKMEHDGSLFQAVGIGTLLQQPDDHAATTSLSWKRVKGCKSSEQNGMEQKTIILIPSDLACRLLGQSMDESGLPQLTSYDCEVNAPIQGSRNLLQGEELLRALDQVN
compound,measurement,setting,value
COC(=O)CCCC(=O)OC,outcome,CYP3A5 (gene 1577),inactive
same,outcome,[1],inactive
same,outcome,[2],inactive
same,outcome,[3],inactive
same,outcome,[4],inactive
same,outcome,[5],inactive
same,outcome,[6],inactive
same,outcome,[7],inactive
same,outcome,[8],inactive
same,outcome,[9],inactive
same,outcome,[10],inactive
same,outcome,HGF (gene 3082),inactive
same,outcome,[11],inactive
same,outcome,[12],inactive
same,outcome,[13],inactive
same,outcome,[14],inactive
same,outcome,[15],inactive
same,outcome,[16],inactive
same,outcome,[17],inactive
Cc1cn([C@H]2C=C[C@@H](CO)O2)c(=O)[nH]c1=O,outcome,CYP3A5 (gene 1577),inactive
same,outcome,[1],inactive
same,outcome,[2],inactive
same,outcome,[3],inactive
same,outcome,[4],inactive
same,outcome,[5],inactive
same,outcome,[6],inactive
same,outcome,[18],inactive
same,outcome,[7],inactive
same,outcome,[8],inactive
same,outcome,[10],inactive
same,outcome,HGF (gene 3082),inactive
same,outcome,[11],inactive
same,outcome,[12],inactive
same,outcome,[13],inactive
same,outcome,[14],inactive
same,outcome,[15],inactive
same,outcome,[16],inactive
same,outcome,[17],inactive
CSc1ccc(Oc2ccc(S(N)(=O)=O)cc2CN(C)C)cc1C,outcome,CYP3A5 (gene 1577),inactive
same,outcome,[1],inactive
same,AC50,[2],85.1 µM (active)
same,outcome,[3],inactive
same,outcome,[4],inactive
same,outcome,[5],inactive
same,AC50,[6],50 µM (active)
same,outcome,[7],inactive
same,outcome,[8],inactive
same,outcome,[9],inactive
same,AC50,[10],63.9 µM (active)
same,outcome,HGF (gene 3082),inactive
same,outcome,[11],inactive
same,outcome,[12],inactive
same,AC50,[13],69.7 µM (active)
same,AC50,[14],88.2 µM (active)
same,outcome,[15],inactive
same,outcome,[16],inactive
same,AC50,[17],50 µM (active)
Nc1nc(=S)c2[nH]cnc2[nH]1,outcome,CYP3A5 (gene 1577),inactive
same,AC50,[1],9.73 µM (active)
same,AC50,[2],7.06 µM (active)
same,AC50,[3],10.2 µM (active)
same,AC50,[4],7.68 µM (active)
same,AC50,[5],15.3 µM (active)
same,outcome,[6],inactive
same,outcome,[7],inactive
same,outcome,[9],inactive
same,AC50,[10],7.48 µM (active)
same,outcome,HGF (gene 3082),inactive
same,AC50,[11],20.5 µM (active)
same,outcome,[12],inactive
same,outcome,[13],inactive
same,AC50,[14],14.8 µM (active)
same,AC50,[15],8.69 µM (active)
same,outcome,[17],inactive
OCC(O)CO,outcome,CYP3A5 (gene 1577),inactive
same,outcome,[1],inactive
same,outcome,[2],inactive
same,outcome,[4],inactive
same,outcome,[5],inactive
same,outcome,[6],inactive
same,outcome,[18],inactive
same,outcome,[7],inactive
same,outcome,[8],inactive
same,outcome,[9],inactive
same,outcome,[10],inactive
same,outcome,HGF (gene 3082),inactive
same,outcome,[11],inactive
same,outcome,[12],inactive
same,outcome,[13],inactive
same,outcome,[14],inactive
same,outcome,[15],inactive
same,outcome,[16],inactive
same,outcome,[17],inactive
O=C(O)c1cccnc1,outcome,CYP3A5 (gene 1577),inactive
same,outcome,[1],inactive
same,outcome,[2],inactive
same,outcome,[3],inactive
same,outcome,[4],inactive
same,outcome,[5],inactive
same,outcome,[6],inactive
same,outcome,[18],inactive
same,outcome,[7],inactive
same,outcome,[8],inactive
same,outcome,[9],inactive
same,outcome,[10],inactive
same,outcome,[11],inactive
same,outcome,[13],inactive
same,outcome,[14],inactive
same,outcome,[15],inactive
same,outcome,[16],inactive
same,outcome,[17],inactive
CC(=O)CC(c1ccccc1)c1c(O)c2ccccc2oc1=O (stereo unspecified),outcome,CYP3A5 (gene 1577),inactive
same,outcome,[1],inactive
same,outcome,[2],inactive
same,outcome,[3],inactive
same,outcome,[4],inactive
same,outcome,[5],inactive
same,outcome,[6],inactive
same,outcome,[18],inactive
same,outcome,[7],inactive
same,outcome,[8],inactive
same,outcome,[9],inactive
same,outcome,[10],inactive
same,outcome,HGF (gene 3082),inactive
same,outcome,[11],inactive
same,outcome,[12],inactive
same,outcome,[13],inactive
same,outcome,[14],inactive
same,outcome,[15],inactive
same,outcome,[16],inactive
same,outcome,[17],inactive
